ST2 inh: inhibitors of human ST2 (IL1RL1) binding to IL-33, primary screen, biochemical, AlphaLISA | AID 1259354, 2018 | Interleukin-1 receptor-like 1 (Homo sapiens), Q01638 | inhibition, % for hits at 17 µM | AlphaLISA ST2-Fc/biotin-IL-33 interaction, 1 h | actives 2.3% (n = 78,000); in the data active = inhibition above about 30%
Target sequence (Q01638 whole entry, looked up): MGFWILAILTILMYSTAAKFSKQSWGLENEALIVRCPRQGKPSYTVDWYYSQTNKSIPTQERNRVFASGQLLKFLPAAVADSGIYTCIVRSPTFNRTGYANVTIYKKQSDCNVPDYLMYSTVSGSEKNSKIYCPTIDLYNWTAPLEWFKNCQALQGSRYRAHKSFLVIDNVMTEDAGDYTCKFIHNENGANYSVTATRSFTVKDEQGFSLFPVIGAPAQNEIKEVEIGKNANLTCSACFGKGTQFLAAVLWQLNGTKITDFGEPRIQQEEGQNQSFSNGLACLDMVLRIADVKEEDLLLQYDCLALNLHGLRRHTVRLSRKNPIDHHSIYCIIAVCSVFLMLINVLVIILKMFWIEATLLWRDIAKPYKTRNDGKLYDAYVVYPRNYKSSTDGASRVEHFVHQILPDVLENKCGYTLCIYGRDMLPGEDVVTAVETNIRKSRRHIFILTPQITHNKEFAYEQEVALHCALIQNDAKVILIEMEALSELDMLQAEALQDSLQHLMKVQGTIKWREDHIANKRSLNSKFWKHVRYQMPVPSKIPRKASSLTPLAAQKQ
Each line names hits and unclear results; the compound was inactive in the other large screens. Only a selection was taken, and hits are over-represented in it overall.

CCNc1nc2ccccn2c(=O)c1/C=C1\SC(=O)N(CC)C1=O	ST2 inh 30%
CCc1ccc(N2C(=O)Nc3ccc(Br)cc3C2(O)C(=O)NC(C)C)cc1 (centres undefined)	none
Cc1ccc2c(c1)c1c(n2CCC#N)C(=O)CCC1	none
OCCC#Cc1ccc(CN2CCN(c3ncnc4nc[nH]c34)CC2)cc1	none
CC(C)Cc1nc(C2CC(=O)N(Cc3ccccn3)C2)n(-c2ccccn2)n1 (centres undefined)	none
O=C(N[C@H]1CCN2C(=O)c3cc(-c4cccc(C(F)(F)F)c4)ccc3NC(=O)[C@@H]2C1)c1ccncc1	none
Cc1cnc(Cn2cnc3c(C)cccc3c2=O)[nH]1	none
COc1ccc2cc(C(N)=O)c(=Nc3ccc(C)cc3)oc2c1	none
COc1ccc(Nc2nc3ccc(F)cc3s2)cc1	none
Cc1cc2c3c(c1)C1C=CCC1C(C(=O)O)N3CC1CC=CC21 (centres undefined)	ST2 inh 33%
Cc1cc2ccccc2n1CCNC(=O)c1cc(Cl)ccc1Cl	none
CCc1ccc(NC(=O)c2ccc(N(Cc3ccccc3)S(C)(=O)=O)cc2)cc1	none
COc1ccc(CN2CC(OCc3ccccc3F)CN(C3CCN(C(C)C)CC3)CC2=O)cc1 (centres undefined)	none
COc1cc(OC)c(C=Nc2ccc(O)cc2)cc1Br	ST2 inh 51%
CCN(Cc1ccccn1)C(=O)c1ccc(OCC(=O)N2CCCCC2)cc1	none
COc1ccccc1-c1cc(C(=O)Nc2sc3c(c2C#N)CCCC3)no1	none
O=C(Nc1cccc(-c2nc3ccccc3c(=O)o2)c1)c1ccccc1Br	none
N#Cc1nc(COc2ccccc2F)oc1N1CCCCC1	ST2 inh 53%
Cc1cccc(CN(Cc2ccccc2)C(=O)c2ccn(C)n2)n1	none
COc1ccc(Cc2ccc(OC)cc2)cc1	none
COc1cccc2c1OC1(C)CC2NC(=O)N1c1cccc(Cl)c1 (centres undefined)	none
COC1CC(O[C@H]2CC[C@@]3(C)C(=CCC4C3[C@H](O)[C@@H](O)[C@]3(C)[C@@H]([C@H](C)O)CC[C@]43O)C2)OC(C)C1OC1CC(OC)C(OC2CC(OC)C(OC3OC(C)C(OC4OC(CO)C(O)C(O)C4O)C(OC)C3O)C(C)O2)C(C)O1 (some centres undefined)	none
Cc1ccc(-c2csc(/C(C#N)=C/c3ccc(Br)o3)n2)c(C)c1	ST2 inh 60%
O=C1c2ccccc2C(=O)C1c1cccc2c1CCCC2	none
CC(=O)c1sc(NC(=O)c2ccc(S(=O)(=O)N3CCc4ccccc43)cc2)nc1C	none
CC1=CC[C@@H]2CN(C(=O)Cc3ccc(N4CCNC4=O)cc3)C[C@@H]2C1	none
CCn1nc(C(C)C)cc1C(=O)N1CCC(Cn2cc(CO)nn2)CC1	none
CN1CCN(CCC(=O)Nc2nccs2)CC1	none
O=C(c1ccc(-n2cnnc2)cc1)N(Cc1ccccn1)CC1CCCO1 (centres undefined)	none
COc1cc(/C=C2/C(=O)NN(c3ccc(C)c(Cl)c3)C2=O)cc(OC)c1OC	none
O=c1[nH]nc(Cc2ccccc2)c2ccccc12	none
Cc1ncc(-c2ccc(C)c(S(=O)(=O)N3CCOC(C(F)(F)F)C3)c2)o1 (centres undefined)	none
O=C1CCCN1Cc1ccccc1CNS(=O)(=O)NCc1ccccc1	none
Cc1cc(NCCN2CCOCC2)n2c(nc3ccccc32)c1C#N	none
O=c1[nH]c(/C=C/c2ccccc2)nc2sc3c(c12)CCCC3	none
O=C(NC(c1cccnc1)C(F)(F)F)c1ccc2oc(CCCc3ccccc3)nc2c1 (centres undefined)	none
O=C(Nc1ccccc1I)c1ccc(Cl)cc1[N+](=O)[O-]	ST2 inh 30.0%
Cc1ccc(SCCn2cc(-c3cccc(O)c3)nn2)cc1	none
COc1ccccc1N1CCN(Cc2cc(I)c(O)c(OC)c2)CC1	none
COc1ccccc1NC(=O)C1=C(C)Nc2nnnn2C1c1ccccc1F (centres undefined)	none
CCCCCN1C(=O)C(=O)c2cc(Br)ccc21	ST2 inh 46%
COc1ccc(-c2nccn2CCc2ccccn2)c(OC)c1	none
CCc1ccc2c(c1)C1(NN=C(c3ccc(C)cc3)S1)C(=O)N2 (centres undefined)	ST2 inh 45%
CCSC1=N/C(=C\c2c(OC)cc(OC)cc2OC)C(=O)S1	ST2 inh 38.0%
CCCC(C(=O)N1CCC2(CC1)CN(C)CCN2C)n1cccc1 (centres undefined)	none
CC1(C)[C@H]2CC=C(CN3CCN(c4ccc([N+](=O)[O-])cc4)CC3)[C@@H]1C2	ST2 inh 42.0%
CCCCNC(=O)C1c2cc(OC)c(OC)cc2C(=O)N(C)C1c1ccccc1F (centres undefined)	none
C=CCN1C(=O)c2ccccc2Sc2ccc(C(=O)O)cc21	none
COCCN1C(=O)N(CCCc2cccnc2)C(=O)C12CCN(CC(C)C)CC2	none
O=C(Nc1ccccc1O)c1cc2ccccc2o1	none
COc1ccc2cc3cc(C(=O)Nc4ccccc4F)sc3nc2c1	ST2 inh 41.0%
CCN(CC)c1ccc2cc(-c3nc4ccccc4s3)c(=O)oc2c1	none
Cc1cc(C)n(-c2n[nH]c(=O)c3ccccc23)n1	none
CC1(C(=O)N2CCCC(CO)(Cc3cccc(Cl)c3)C2)CCCCC1 (centres undefined)	none
Nc1nc(-c2ccccc2)c(Br)c(=O)[nH]1	none
COc1ccc(OCCCN2CCCCCC2)cc1	ST2 inh 43.0%
COc1ccc(C2C(C(=O)OCc3ccccc3)=C(C)Nc3ncnn32)cc1 (centres undefined)	none
COC(=O)[C@@H]1Cc2ncn(C(C)C)c2CN1C(=O)c1ccco1	none
CCOC(=O)c1sc2nc(C)nc(N3CCC(C(=O)OCC)CC3)c2c1C	none
N#CSc1ccc(NC2(c3ccccc3)C(=O)c3ccccc3C2=O)cc1	ST2 inh 34%
CCCc1cc(NCCOC)n2c(nc3ccccc32)c1C#N	none
COc1ccc(-c2ccnc(N)c2)c(OC)c1	none
O=C(Nc1cccc(Cl)c1)c1noc2c1CCc1ccccc1-2	none
CN(C)c1ccc(C(C2=C(O)CC(C)(C)CC2=O)C2C(=O)CC(C)(C)CC2=O)cc1 (centres undefined)	none
CN1CCN(CC(=O)N2CCCc3c2c(=O)oc2ccc(OCc4ccccc4)cc32)CC1	ST2 inh 39%
C(=Nc1cnc2ccccc2c1)c1c2n(c3ccccc13)CCCN2	ST2 inh 30.0%
COc1ccc(-c2cc3ccccc3[nH]2)cc1	none
Cc1[nH]nc2c1C(c1c(F)cccc1F)C(C#N)=C(N)O2 (centres undefined)	ST2 inh 32.0%
COc1ccccc1OCC(=O)NCC1CCCN(C(=O)CC2=CCCCC2)C1 (centres undefined)	none
COc1ccc(C(=O)Nc2ccc3c(c2)N(C(C)=O)c2ccccc2CC3)c(OC)c1OC	none
CN(CCc1ccccn1)[C@H]1[C@@H]2OC[C@@H](O2)[C@@H](NC(=O)Nc2ccccc2)[C@@H]1O	none
COc1ccc(Br)cc1/C=C1/SC(=N)N(c2ccc3c(c2)OCO3)C1=O	ST2 inh 40%
O=S(=O)(c1ccc(-c2ccno2)s1)N1C[C@H]2CC=CC[C@H]2C1	none
O=C(Nc1cc(Cl)ccc1O)c1cc(C2CC2)on1	none
CCOC(=O)CNS(=O)(=O)c1cc(-c2nnc(Nc3ccccc3)c3ccccc23)ccc1C	none
COc1ccc2c(c1)CCc1c(C(=O)Nc3ccc(F)cc3F)noc1-2	none
OCC1(O)CCN(CC(c2ccccc2)c2ccccc2)CC1	none
CC(C)[C@@H](C)n1c(CCc2ccccc2)n[nH]c1=O	none
CN(C)c1ncccc1CNC(=O)Cc1ccc(O)c(F)c1	none
COc1ccc(NC(=O)c2sc3ccccc3c2Cl)cc1Cl	none
COc1ccc(C(=O)Nc2ccccc2F)cc1	none
O=C(Nc1cccc(Cl)c1)c1c[nH]c(=O)n(-c2ccccc2)c1=O	none
COC(=O)c1ccc(C2C(C#N)=C(N)Oc3n[nH]c(-c4ccccc4)c32)cc1 (centres undefined)	none
CC(C)c1cc(C2CCN(CCn3c(=O)oc4ccccc43)CC2)[nH]n1	none
